The values that follow come from PubChem BioAssay (NCATS).

Structures are written as SMILES. Several values for one entry are separate records, joined by “and”; a condition that tells them apart may be missing. Equal values may be shown once. Inconclusive results are not listed. Entries that show only a call come without a potency. Activity calls are given as the source filed them. The call rests on the fitted dose curve; in most records, active means well fitted cell-killing curve with a large enough effect; inconclusive means small, poorly fitted or top-dose-only effect; inactive means flat fitted curve, though single readings scatter.

The nature of the first experiment: qHTS of pediatric cancer cell lines to identify multiple opportunities for drug repurposing: Primary screen for Rh18 cells (AID 1347102). Further: nearly all actives have a fitted effect of over 65% in size. To be noted: Rh18 rhabdomyosarcoma viability, CellTiter-Glo luminescence, 48 h; series mostly up to 46 µM; activity change, negative = cytotoxic: at the top concentration. In short, it runs like this: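 Viability after 48 h compound treatment at 37C, 500-1,000 cells/well, read as ATP luminescence with CellTiter-Glo. Primary screens used 11-point (MIPE, 0.78 nM-46 µM) or 8-point (NPC, 0.59 nM-46 µM) final concentrations; follow-up screens used 11-point dilutions.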
For orientation: Quantitative high-throughput screening tests each substance at several concentrations.
Regarding `CC1=NN(c2ccccc2)C(=O)C1`, the Potency entry was “inactive”. Regarding `NC(=O)c1ccc2[nH]ccc2c1`, the “activity change, negative = cytotoxic” value was -5.19% (inactive).

With `OC(Cn1cncn1)(Cn1cncn1)c1ccc(F)cc1F`, the Potency entry is “inactive”. Regarding `CN1CCN(c2c(F)cc3c(=O)c(C(=O)O)cn(CCF)c3c2F)CC1`, the Potency entry is “inactive”. `CC1=C(C(=O)O)N2C(=O)[C@@H](NC(=O)C(N)c3ccccc3)[C@H]2SC1` (stereo partly specified): the “activity change, negative = cytotoxic” value is 6.09% (inactive). For the compound `NC(=O)N1c2ccccc2CC(=O)c2ccccc21`, the Potency entry is “inactive”. For the compound `O=C(N[C@H](CO)[C@H](O)c1ccc([N+](=O)[O-])cc1)C(Cl)Cl`, the Potency entry is “inactive”. Take `CCn1cc(C(=O)O)c(=O)c2cc(F)c(N3CCNCC3)cc21`: the Potency result is “inactive”.

For the compound `O=C(O)c1cccnc1`, the Potency result was “inactive”.

In the case of `COc1ccc2c(c1)c(CC(=O)OCC(=O)O)c(C)n2C(=O)c1ccc(Cl)cc1`, the Potency entry is “inactive”. The same measure, in the same setting: next, `C[C@@H]1CN(c2c(F)c(N)c3c(=O)c(C(=O)O)cn(C4CC4)c3c2F)C[C@H](C)N1`: “inactive”; `Cc1cccc(Nc2ccncc2S(=O)(=O)NC(=O)NC(C)C)c1`: “inactive”; `CN(Cc1cc(Br)cc(Br)c1N)C1CCCCC1`: “inactive”. As to `CC1=CC(=O)c2ccccc2C1=O`, the “activity change, negative = cytotoxic” value was -16.7% (inactive). Regarding `NCCCC(O)(P(=O)(O)O)P(=O)(O)O`, the Potency entry was “inactive”. Consider `COc1cc(NS(=O)(=O)c2ccc(N)cc2)nc(OC)n1`, for which the Potency entry is “inactive”. The same measure, in the same setting: for `O=S(=O)(c1cccc2cnccc12)N1CCCNCC1` the value was “inactive”; for `CC(C)OC(=O)C(C(=O)OC(C)C)=C1SC=CS1`, “inactive”; for `O=C(O)c1cn(C2CC2)c2cc(N3CCNCC3)c(F)cc2c1=O`, “inactive”. As for `CO[C@@H]1[C@@H](OC(N)=O)[C@@H](O)[C@H](Oc2ccc3c(O)c(NC(=O)c4ccc(O)c(CC=C(C)C)c4)c(=O)oc3c2C)OC1(C)C`, the Potency entry is “inactive”. For the compound `O=C(O)CCn1c2c(c3ccccc31)C[C@H](NS(=O)(=O)c1ccc(F)cc1)CC2`, the Potency entry is “inactive”.

Another experiment in a line: qHTS of pediatric cancer cell lines to identify multiple opportunities for drug repurposing: Primary screen for RD cells (AID 1347104). Further: nearly all actives have a fitted effect of over 55% in size. Further: potency means the concentration at half of the fitted maximal effect. To be noted: RD rhabdomyosarcoma viability, CellTiter-Glo luminescence, 48 h; series mostly up to 46 µM; activity change, negative = cytotoxic: at the top concentration. In outline:
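Primary screen of approved and investigational compounds on cells in growth media at 37 degrees C, 5% CO2. MIPE set at 11-point and NPC set at 8-point dilutions; viability scored by ATP-based luminescence at 48 hours.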
As to `CCN(CC)CC#CCOC(=O)C(O)(c1ccccc1)C1CCCCC1` (stereo unspecified), the “activity change, negative = cytotoxic” value was -5.5% (inactive). For the compound `C1CCC(C(CC2CCCCN2)C2CCCCC2)CC1` (stereo unspecified), the Potency was 21.1 µM (active) and 29.6 µM (active). With `CCC(C)(C)c1ccc(CC(C)CN2C[C@@H](C)O[C@@H](C)C2)cc1` (stereo partly specified), the Potency entry is “inactive”. For the compound `Clc1ccccc1CN1CCc2sccc2C1`, the “activity change, negative = cytotoxic” value is -8.74% (inactive). Turning to `Cc1onc(-c2ccccc2Cl)c1C(=O)N[C@@H]1C(=O)N2[C@@H]1SC(C)(C)[C@@H]2C(=O)O`, the Potency result is “inactive”. `CC(C)OC(=O)OCOP(=O)(CO[C@H](C)Cn1cnc2c(N)ncnc21)OCOC(=O)OC(C)C`: the Potency result is “inactive”. Take `N[C@@H](Cc1ccc(O)c(O)c1)C(=O)O`: the “activity change, negative = cytotoxic” value was -0.925% (inactive). As to `CCCCS(=N)(=O)CCC(N)C(=O)O` (stereo unspecified), the “activity change, negative = cytotoxic” value was 9.16% (inactive). Regarding `CNS(=O)(=O)Cc1ccc2[nH]cc(CCN(C)C)c2c1`, the Potency result was “inactive”. Turning to `CC(=O)[C@H]1CC[C@H]2[C@@H]3CC=C4C[C@@H](O)CC[C@]4(C)[C@H]3CC[C@]12C`, the “activity change, negative = cytotoxic” value is 16.6% (inactive). Consider `CN(C)CCc1c[nH]c2ccc(C[C@H]3COC(=O)N3)cc12`, for which the Potency result was “inactive”.

On to `O=P(O)(O)C(O)(Cc1cccnc1)P(=O)(O)O`, for which the Potency entry was “inactive”. Take `Cc1ccnc2c1NC(=O)c1cccnc1N2C1CC1`: the Potency result was “inactive”. Turning to `NC1(c2ccc(-c3nc4ccn5c(=O)[nH]nc5c4cc3-c3ccccc3)cc2)CCC1`, the Potency is 16.6 µM (active) and 13.3 µM (active). Consider `CC1=NN(c2ccccc2)C(=O)C1`, for which the Potency result is “inactive”.

Regarding `NC(=O)c1ccc2[nH]ccc2c1`, the “activity change, negative = cytotoxic” value was -2.13% (inactive). As to `OC(Cn1cncn1)(Cn1cncn1)c1ccc(F)cc1F`, the Potency result was “inactive”. Turning to `CN1CCN(c2c(F)cc3c(=O)c(C(=O)O)cn(CCF)c3c2F)CC1`, the Potency entry is “inactive”. In the case of `CC1=C(C(=O)O)N2C(=O)[C@@H](NC(=O)C(N)c3ccccc3)[C@H]2SC1` (stereo partly specified), the “activity change, negative = cytotoxic” value was 15.3% (inactive). For the compound `NC(=O)N1c2ccccc2CC(=O)c2ccccc21`, the Potency entry was “inactive”.

Turning to `O=C(N[C@H](CO)[C@H](O)c1ccc([N+](=O)[O-])cc1)C(Cl)Cl`, the Potency result was “inactive”. On to `CCn1cc(C(=O)O)c(=O)c2cc(F)c(N3CCNCC3)cc21`, for which the Potency result is “inactive”.

For the compound `O=C(O)c1cccnc1`, the Potency entry was “inactive”. Regarding `COc1ccc2c(c1)c(CC(=O)OCC(=O)O)c(C)n2C(=O)c1ccc(Cl)cc1`, the Potency entry is “inactive”. Consider `C[C@@H]1CN(c2c(F)c(N)c3c(=O)c(C(=O)O)cn(C4CC4)c3c2F)C[C@H](C)N1`, for which the Potency result is “inactive”. As to `Cc1cccc(Nc2ccncc2S(=O)(=O)NC(=O)NC(C)C)c1`, the Potency result was “inactive”.

For the compound `CN(Cc1cc(Br)cc(Br)c1N)C1CCCCC1`, the Potency result was “inactive”.

`CC1=CC(=O)c2ccccc2C1=O`: the Potency is 18.7 µM (active). Still for that read-out and setting: next, `NCCCC(O)(P(=O)(O)O)P(=O)(O)O`: “inactive”.

For `COc1cc(NS(=O)(=O)c2ccc(N)cc2)nc(OC)n1`, the Potency entry is “inactive”. As to `O=S(=O)(c1cccc2cnccc12)N1CCCNCC1`, the Potency result is “inactive”.

Take `CC(C)OC(=O)C(C(=O)OC(C)C)=C1SC=CS1`: the Potency entry was “inactive”. The same measure, in the same setting: for `O=C(O)c1cn(C2CC2)c2cc(N3CCNCC3)c(F)cc2c1=O` the value was “inactive”; for `CO[C@@H]1[C@@H](OC(N)=O)[C@@H](O)[C@H](Oc2ccc3c(O)c(NC(=O)c4ccc(O)c(CC=C(C)C)c4)c(=O)oc3c2C)OC1(C)C`, “inactive”. Still for that read-out and setting: for `O=C(O)CCn1c2c(c3ccccc31)C[C@H](NS(=O)(=O)c1ccc(F)cc1)CC2` the value was “inactive”.
